Data published in PubChem BioAssay AID686978 (National Center for Advancing Translational Sciences (NCATS), 2013).
About 64,000 (15%) of roughly 420,000 compounds were called active. Roughly 27% stayed inconclusive and do not appear here. The list is a sample of the results. Unmarked numbers belong to inactive results. The call rests on the fitted dose curve; in most records, active means well fitted inhibition curve with a large enough effect; inconclusive means small, poorly fitted or top-dose-only effect; inactive means flat fitted curve, though single readings scatter.

test: qHTS for Inhibitors of human tyrosyl-DNA phosphodiesterase 1 (TDP1): qHTS in cells in absence of CPT; conditions: DT40 Tdp1-/- hTDP1 cells, no CPT, ATP luminescence, 48 h; activity change, negative = growth inhibition: at 46.2 µM (top of the series); further: nearly all actives have a fitted effect of over 55% in size
Summary of the method: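 Chicken DT40 Tdp1-/- cells complemented with human TDP1, screened without camptothecin (DMSO vehicle only), 400 cells/well. Compounds pin-transferred, cells incubated at 37 °C for at least 48 hr. Growth read as ATP-dependent luminescence (CellTiter-Glo, 30 min at RT).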
On the % scale 0 is the no-effect control and ±100 the full control effect; potency means the concentration at half of the fitted maximal effect.

Row | SMILES | activity change, negative = growth inhibition | Potency
1 | CCNC(=O)N1c2ccccc2Sc2ccccc21 | -18% | 
2 | CC(=O)O[C@]1(C(C)=O)CC[C@H]2[C@@H]3CCC4=CC(=O)CC[C@]4(C)[C@@]3(F)[C@@H](O)C[C@@]21C | -9% | 
3 | Cc1ccc(-n2nc(C)c(C(=O)O)c2-n2cccc2)cc1 | -1.81% | 
4 | CCn1c(CNC(=O)c2ccc(OC)c(OC)c2)nnc1SCC(=O)Nc1ccccc1 | 15.1% | 
5 | CCCCCNC(=O)C1c2ccccc2Oc2ccccc21 | -20.9% | 
6 | CCCCc1nc2c(=O)[nH]c3ccccc3c2o1 | -13.7% | 
7 | COc1ccc2oc(=N)c(C(=O)Nc3ccc(Br)cc3)cc2c1 | -11.4% | 
8 | Cn1cnnc1Sc1ccc(S(C)(=O)=O)cc1[N+](=O)[O-] | -23.8% | 
9 | COc1ccc(N2CCN(c3cc(C)nc4nncn34)CC2)cc1 |  | 16.4 µM (active)
10 | CC(NCc1nc2ccccc2n1C)C12CC3CC(CC(C3)C1)C2 (stereo not drawn) |  | 23.1 µM (active)
11 | O=C(CSc1nnnn1C1CCCC1)N1CCCCC1 | -4.85% | 
12 | O=C1OC(Oc2ccc(Br)cc2)(c2ccccc2)c2ccccc21 (stereo not drawn) | -16.8% | 
13 | Cc1cc(=O)oc2c1ccc1ccccc12 | 10.2% | 
14 | CC(C)=CCN1CCN(CCCc2ccccc2)CC1CCO (stereo not drawn) | 2.17% | 
15 | O=C1NC(c2ccccc2)Cc2ccncc21 (stereo not drawn) | -29.1% | 
16 | Cc1ccccc1OCCC(=O)Nc1c(C)n(C)n(-c2ccccc2)c1=O | 0.764% | 
17 | O=C(Cn1cnc2ccccc21)N/N=C/c1ccco1 | 15% | 
18 | CCn1c(C)cc(=O)cc1-c1ccc(Cl)cc1 | 2.38% | 
19 | CCn1c(CNS(=O)(=O)c2ccc(Cl)cc2)n[nH]c1=S | 1.74% | 
20 | Cc1cc(NC(=O)CCC(=O)N(c2ccccc2)C(C(=O)NC2CCCC2)c2ccncc2)no1 (stereo not drawn) | -2.03% | 
21 | O=C(O)c1ccc(COc2c(F)c(F)cc(F)c2F)o1 | 18.8% | 
22 | Cc1ccc(-c2noc(-c3nnn(-c4cccc(C(F)(F)F)c4)c3N)n2)cc1 | 4.08% | 
23 | COc1cc(CN2CCC(C(N)=O)CC2)ccc1OCc1ccccc1 | -5.51% | 
24 | Cc1ccc(NC(=O)CSc2nnc(-c3cnccn3)n2Cc2ccco2)cc1C | -12.6% | 
25 | COc1cc(OC)c(NC(=O)c2cc(S(=O)(=O)N3CCCC3)cn2C)cc1Cl | -7.62% | 
26 | COc1ccc(CN2CCC(n3nccc3NC(=O)CCCc3ccccc3)CC2)cc1C |  | 29.1 µM (active)
27 | O=C1c2ccccc2C(=O)c2c1cccc2N1CCN(Cc2ccccc2)CC1 |  | 18.4 µM (active)

Row | SMILES | activity change, negative = growth inhibition | Potency
28 | CCn1c(C)c(C)c2cc(C(=O)NCCc3cc(OC)ccc3OC)ccc21 |  | 14.6 µM (active)
29 | O=C(/C=C/c1ccc(Cl)cc1)Nc1ccc(S(=O)(=O)Nc2ncccn2)cc1 | 0.921% | 
30 | O=C(O)/C=C/c1ccc(S(=O)(=O)N2CCCCCC2)cc1 | -0.963% | 
31 | CC(C(=O)NC1CCCC1)N(c1ccc(Oc2ccccc2)cc1)S(C)(=O)=O (stereo not drawn) | -1.2% | 
32 | C=C(Br)Cn1c(CCCC)nc2ccccc21 |  | 11.6 µM (active)
33 | Cc1ccccc1NC(=O)CSC(=O)c1ccccc1 | -114% | 
34 | Cc1sc2nc(COC(=O)C(NC(=O)c3ccc(Cl)cc3Cl)C(C)C)[nH]c(=O)c2c1C (stereo not drawn) | -16.1% | 
35 | COc1cccc(-n2c(=S)[nH]c3c(oc4ccccc43)c2=O)c1 | 0.503% | 
36 | Cc1cc2c(cc1C)NC1(C[C@H]3CCC(=O)N4CC[C@@H](C1)[C@@H]34)C(=NC(C)(C)CC(C)(C)C)N2 (stereo partly drawn) |  | 20 µM (active)
37 | COc1ccc(N2CCN(C(=O)CNC(=O)c3ccc(Br)o3)CC2)cc1 | 0.433% | 
38 | COc1ccccc1/C=N\Nc1cc(C)nc(-n2nc(C)cc2C)n1 |  | 5.17 µM (active)
39 | O=C1C(c2[nH]c3ccccc3c2O)=Nc2ccccc21 | -16.4% | 
40 | O=C(CCc1nc(CN2CCN(S(=O)(=O)c3ccc(F)cc3)CC2)no1)N1CCCCC1 | -13.9% | 
41 | COc1ccc(C)cc1N1C(=O)[C@@H]2C[C@H]1CN2Cc1cccc(OC)c1O | -29.5% | 
42 | COc1ccc(OCC(=O)NCCc2ccc(S(N)(=O)=O)cc2)cc1 | 0.22% | 
43 | CC(=O)Nc1cccc(-c2ccnc3c2CC(C)(C(=O)NCc2ccccc2)O3)c1 (stereo not drawn) |  | 0.92 µM (active)
44 | COc1ccc(C2CC(c3cccs3)=NN2C(=O)CCC(=O)O)cc1OC (stereo not drawn) | 3.1% | 
45 | CCOc1ccc2[nH]c(C(=O)N/N=C/c3cccc(OC)c3OC)cc2c1 |  | 16.4 µM (active)
46 | COCCn1c(=O)c(-c2cccs2)nc2cnc(N3CCN(C)CC3)nc21 | -22.9% | 
47 | CCOC(=O)c1c(-c2ccc(-c3ccccc3)cc2)csc1NC(=O)CCC(=O)O | 15.5% | 
48 | Cc1ccc(NC2CCCN(C(=O)CCC3(C)CC3)C2)cc1C (stereo not drawn) | -29.4% | 
49 | CCOC(=O)c1cc(NC(=O)c2cccnc2)cc(C(=O)OCC)c1 | -5.59% | 
50 | Cc1cccn2c(=O)nc(SCC(=O)NCc3ccccc3Cl)nc12 | -1.53% | 
51 | CSc1n[nH]c(=S)n1N | -6.87% | 
52 | N/C(=N\OS(=O)(=O)c1cccc([N+](=O)[O-])c1)c1ccncc1 | -5.45% | 
53 | COc1ccc(S(=O)(=O)NC(C)c2ccccc2)cc1C(=O)N1CCCCC1 (stereo not drawn) | -5.94% | 
